About 83,000 compounds went through this panel and 20% of them were active in at least one assay; those are over-represented in the sample as a whole.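 Each cell line was grown in a 96-well plate and treated with one concentration of compound for 48 hours. Values below 10 were considered active.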 Active and inactive are the calls of the source.
test system: PC-3 prostate; test: NCI-60 one-dose screen, 48 h (100 = growth as untreated, 0 = no growth, -100 = all killed); conditions: 10 µM unless noted

Row | Compound | growth
1 | C=C1CC[C@@H]2[C@]3(C)COC(c4cn[nH]c4-c4ccc(Br)cc4)O[C@@H]3CC[C@@]2(C)[C@@H]1C/C=C1/C(=O)OCC1O (some centres not stated) | -44.1% (active)
2 | Cc1cnc(C(=O)NNc2nc3cc(F)ccc3n3c(C(=O)N4CC5CC(C4)N5)ccc23)cn1 | 47.2% (inactive)
3 | CCCSc1nc(Nc2ccc(S(N)(=O)=O)cc2)c(C#N)c(-c2cc(OC)c(OC)c(OC)c2)n1 | 12.6% (inactive)
4 | C=C1CCC2C3(C)COC(c4ccccc4)OC3CCC2(C)C1CC(NCc1ccccc1)C1=CCOC1=O (configuration not stated) | 31.6% (inactive)
5 | C=C1CC[C@@H]2[C@]3(C)COC(c4ccccc4)O[C@@H]3CC[C@@]2(C)[C@@H]1C/C=C1/C(=O)OCC1OC(C)=O (some centres not stated) | -41.4% (active)

test system: SK-MEL-5 melanoma; test: as above; conditions: 10 µM unless noted

Row | Compound | growth
6 | O=C(COc1ccc(NC(=O)Nc2ccc(Cl)cc2)cc1)N/N=C/c1ccccc1 | -94% (active)
7 | COc1cc(/C=C/C(=O)c2ccccc2)ccc1Oc1nc(Nc2ccc(F)cc2)nc(N(C)C)n1 | 18.9% (inactive)
8 | CN(C)CCCNC(=O)c1cc(NC(=O)c2cc(NC(=O)c3ccc(/C=C/c4ccccc4)cc3)cn2C)cn1C | 40.3% (inactive)
9 | COc1ccc(C(=O)/C=C/c2ccc(Oc3nc(Nc4ccc(F)cc4)nc(N(C)C)n3)c(OC)c2)cc1 | 32.9% (inactive)
10 | CN(C)CCOc1ccc(C(=O)C2[C@H](c3ccc(Cl)cc3)[C@@H](c3ccccc3)NC23C(=O)Nc2ccc(Br)cc23)cc1 (some centres not stated) | -16.1% (active)
11 | COc1ccc(-c2ccc(SCC(=O)NCCc3ccc(S(N)(=O)=O)cc3)nn2)cc1 | 52.9% (inactive)
12 | Cc1nc(Nc2ncc(C(=O)Nc3c(C)cccc3Cl)s2)cc(N2CCN(CCCNC(=O)COc3ccc(C4CCC(=O)NC4=O)cc3)CC2)n1 (configuration not stated) | 73.7% (inactive)
13 | C=C1CCC2C3(C)COC(c4ccc(F)cc4)OC3CCC2(C)C1C/C=C1/C(=O)OCC1O (configuration not stated) | -90.3% (active)
14 | O=c1onc(-c2cc3ccccc3nc2Cl)n1-c1cccc2ccccc12 | 3.23% (active)
15 | O=C1NC(=O)/C(=C/c2ccccc2OCc2cc3ccccc3nc2Cl)S1 | 67.6% (inactive)
16 | O=C(COc1ccc(NC(=O)Nc2ccc(Cl)c(Cl)c2)cc1)N=Nc1c(O)[nH]c2ccc(Br)cc12 | -89% (active)
17 | COc1cccc(/C=C/c2nc3ccccc3c(=O)n2CC(=O)Nc2ccc(Cl)cc2)c1 | 101% (inactive)
18 | COc1cc(C2CC(c3cc(OC)c(OC)c(OC)c3)=NN2c2ccccc2)ccc1OCc1ccc(C)cc1 (configuration not stated) | 92.3% (inactive)
19 | CCOP(=O)(OCCCl)c1nc(-c2ccc(C)cc2)oc1NCc1ccccc1 (configuration not stated) | 84.8% (inactive)
20 | Cc1ccccc1[C@H]1C(C(=O)c2ccc(Cl)cc2)C2(N[C@@H]1c1ccccc1)C(=O)Nc1ccccc12 (some centres not stated) | -72.2% (active)
21 | Cc1ccccc1[C@H]1C(C(=O)c2ccc(Cl)cc2)C2(N[C@@H]1c1ccccc1)C(=O)Nc1ccc(Br)cc12 (some centres not stated) | 35.3% (inactive)

Row | Compound | growth
22 | Cc1cc(=O)oc2cc(OCCOc3ccc(/C=C/C(=O)Nc4ccccc4N)cc3)ccc12 | -87.6% (active)
23 | Cn1cc(NC(=O)c2cc(NC(=O)c3ccc(/C=C/c4ccccc4)cc3)cn2C)cc1C(=O)NCCCN1CCOCC1 | -70% (active)
24 | CCCn1cc(-c2nc(Nc3ccc(C(=O)NCCCCNc4cccc5c4C(=O)N(C4CCC(=O)NC4=O)C5=O)cc3)nc3[nH]ccc23)cn1 (configuration not stated) | 15.8% (inactive)
25 | COc1c(F)ccc(C(=O)Nc2ccc3nc(NC(=O)C4CCCN(S(=O)(=O)c5ccc(C(F)(F)F)cc5)C4)sc3c2)c1F (configuration not stated) | 84.9% (inactive)
26 | Cn1nc(C(F)(F)F)cc1-c1cc(Cl)c(COc2ccc(Cl)cc2)c(-c2ccc(Cl)c(C(F)(F)F)c2)c1O | -74.4% (active)
27 | COc1ccc2c(c1)c(/C=N/Nc1ccc3ccccc3n1)cn2C | 23% (inactive)
28 | COc1c(F)ccc(C(=O)Nc2ccc3nc(NC(=O)C4CCCN(S(=O)(=O)c5ccc(Br)c(F)c5)C4)sc3c2)c1F (configuration not stated) | 85.7% (inactive)
29 | Clc1cccc(-c2ccc(OCCCN3CCN(c4ccncc4)CC3)cc2)c1 | -98% (active)
30 | CC12CC[C@@H]3[C@]4(C)COC(c5cn[nH]c5-c5ccc(Br)cc5)O[C@@H]4CC[C@@]3(C)[C@@H]1CC(C1=CCOC1=O)O2 (some centres not stated) | 32.4% (inactive)
31 | CC12CC[C@@H]3[C@]4(C)COC(c5cn[nH]c5-c5cccc(Cl)c5)O[C@@H]4CC[C@@]3(C)[C@@H]1CC(C1=CCOC1=O)O2 (some centres not stated) | 8.92% (active)
32 | CCCSc1nc(Nc2ccc(S(N)(=O)=O)cc2)c(C#N)c(-c2ccc(Cl)cc2)n1 | 55.9% (inactive)
33 | COc1ccc(-c2nc3ccc(C(=O)NN4C(=O)c5ccc([N+](=O)[O-])cc5C4=O)cc3[nH]2)cc1 | 83.1% (inactive)
34 | C=C1CC[C@@H]2[C@]3(C)COC(c4cn[nH]c4-c4ccc(Br)cc4)O[C@@H]3CC[C@@]2(C)[C@@H]1C/C=C1/C(=O)OCC1O (some centres not stated) | -97% (active)
35 | CCCSc1nc(Nc2ccc(S(N)(=O)=O)cc2)c(C#N)c(-c2cc(OC)c(OC)c(OC)c2)n1 | 6.41% (active)
36 | C=C1CCC2C3(C)COC(c4ccccc4)OC3CCC2(C)C1CC(NCc1ccccc1)C1=CCOC1=O (configuration not stated) | 69.9% (inactive)
37 | C=C1CC[C@@H]2[C@]3(C)COC(c4ccccc4)O[C@@H]3CC[C@@]2(C)[C@@H]1C/C=C1/C(=O)OCC1OC(C)=O (some centres not stated) | -45.1% (active)

Reference: PubChem BioAssay (NCI)
